Most compounds without a hit are left out; they make up all but 3.7% or so of the library.
VDR inh = inhibitors of human vitamin D receptor; P11473; VDR-SRC2-3 peptide fluorescence polarization, 2 h; Potency, µM, for the others: max response, negative = inhibition, actives largely listed as inhibitors; actives 0.93% (n = 400,000); AID 504847; note: potency is the fitted concentration of half-maximal effect; % is set by controls: 0 for no effect and ±100 for the full control effect
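Two reagent solutions held at 4 deg C in the dark were dispensed, compounds pinned at 23 nl, and the mixture incubated 2 h at room temperature. Read-out: fluorescence polarization of VDR–SRC2-3 peptide binding.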
PLK1 PBD block = PLK1 (human) polo-box domain binding inhibition; Potency, µM, without a hit: max response, negative = inhibition, usual class: inhibitors; Plk1 PBD binding of FITC phosphopeptide, fluorescence polarization; P53350; actives 2.8% (n = 360,000); AID 720504; note: potency is the fitted concentration of half-maximal effect; series mostly up to about 57 µM; % is set by controls: 0 for no effect and ±100 for the full control effect; nearly all actives have a fitted effect of over 65% in size
Target sequence (P53350 whole entry, looked up, the tested form may be a part): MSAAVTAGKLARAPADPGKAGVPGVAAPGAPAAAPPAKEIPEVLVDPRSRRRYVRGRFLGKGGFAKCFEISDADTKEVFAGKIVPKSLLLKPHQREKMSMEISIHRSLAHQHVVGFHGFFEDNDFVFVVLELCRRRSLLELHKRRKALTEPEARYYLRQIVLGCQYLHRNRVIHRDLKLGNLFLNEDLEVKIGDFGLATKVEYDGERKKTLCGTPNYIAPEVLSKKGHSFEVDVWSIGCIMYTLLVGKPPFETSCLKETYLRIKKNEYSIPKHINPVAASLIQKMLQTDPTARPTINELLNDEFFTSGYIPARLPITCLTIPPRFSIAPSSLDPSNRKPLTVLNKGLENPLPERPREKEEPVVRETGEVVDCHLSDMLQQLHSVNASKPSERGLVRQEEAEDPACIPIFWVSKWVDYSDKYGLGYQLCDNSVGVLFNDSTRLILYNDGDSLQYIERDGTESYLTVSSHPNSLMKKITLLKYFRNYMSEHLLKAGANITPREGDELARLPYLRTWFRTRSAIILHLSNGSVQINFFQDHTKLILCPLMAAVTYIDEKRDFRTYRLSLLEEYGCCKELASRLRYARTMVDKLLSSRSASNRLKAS
TCR act = activators of T cell receptors; primary human leukocytes, anti-CD3, IL-2 HTRF, 48 h; Potency, µM (series often up to 9.22 µM), inactives show top-dose activation of IL-2 secretion, usual class: activators; 330,000 tested, under 10 active; AID 504894; note: % of control where 0% means no effect
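Compounds are tested in HTS on primary human leukocytes co-incubated with a-CD3 beads for 48 hr. IL-2 output is measured by time-resolved FRET.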
WRN inhibitor = blocks human WRN helicase; Q14191; WRN helicase unwinding, fluorescent forked duplex, kinetic; Potency, µM (doses to about 114 µM), for the others: top-dose activity change, negative = inhibition, actives largely listed as inhibitors; actives 0.46% (n = 360,000); note: potency is the fitted concentration of half-maximal effect; % is set by controls: 0 for no effect and ±100 for the full control effect; nearly all actives have a fitted effect of over 55% in size
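Screening of the MLSMR collection measured strand separation of a quenched forked DNA duplex (100 nM) by 20 nM WRN with 2 mM ATP, all final. Compounds were preincubated with enzyme 15 min at room temperature.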
FEN1 inhibitor = human FEN1 inhibition | Recombinant FEN1 flap cleavage, fluorescence, 15 min | Potency, µM (titrated, usually from 114 µM), without a hit: at the highest dose activity change, negative = inhibition, hits mostly inhibitors | actives 0.35% (n = 390,000) | P39748; note: potency is the fitted concentration of half-maximal effect; % is set by controls: 0 for no effect and ±100 for the full control effect; nearly all actives have a fitted effect of over 65% in size
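Quantitative HTS format: each compound was titrated, incubated with 10 nM nuclease for 15 min at room temperature, then challenged with flap substrate at 50 nM final. Signal change over 15 min gave concentration–effect curves.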
PI5P4Ka inh = inhibitors of human PI5P4K alpha; P48426; PI5P4Kalpha enzyme, ADP-Glo luminescence, 60 min; active compounds read low; max response, %; actives 1.2% (n = 330,000); active = max response of -50% or lower; inconclusive = between -30% and -50%; inactive = -30% or higher; note: value at the top dose of about 77 µM; % is set by controls: 0 for no effect and ±100 for the full control effect
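Luminescence from ADP-Glo served as readout of PI5P4Kalpha activity in a qHTS format. Reaction: enzyme, substrate, compound, ATP at 5 microM final, 60 min at RT.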
TbPYK confirm = confirmation of Trypanosoma brucei pyruvate kinase inhibitors; shares compounds with PLK1 PBD block; recombinant TbPYK, Kinase-Glo ATP luminescence; Potency, µM (top dose mostly 76.9 µM), for the others: at the top dose activity change, negative = inhibition, hits mostly inhibitors; actives 67% (n = 890); AID 720569; note: potency is the fitted concentration of half-maximal effect; % is set by controls: 0 for no effect and ±100 for the full control effect; nearly all actives have a fitted effect of over 70% in size
TbPYK ADP-Glo = orthogonal confirmation of Trypanosoma brucei pyruvate kinase inhibitors. shares compounds with PLK1 PBD block. recombinant TbPYK, ADP-Glo luminescence, 60 min. Potency, µM (doses to about 76.9 µM), for the others: at the highest dose activity change, negative = inhibition, actives largely listed as inhibitors. actives 62% (n = 890). AID 720584; note: potency is the fitted concentration of half-maximal effect; % is set by controls: 0 for no effect and ±100 for the full control effect; nearly all actives have a fitted effect of over 75% in size
* = called active by the depositor; u = inconclusive; x = no result given; [ ] = dose if it differs, or a comment. Unless noted, calls come from the whole dose curve; as a rule, active = well fitted curve in the direction sought with a large enough effect; inconclusive = small, poorly fitted or top-dose-only effect, or another doubt; inactive = no such curve, though single readings can be large; an effect the other way counts as inactive or inconclusive.

SMILES	VDR inh	PLK1 PBD block	TCR act	WRN inhibitor	FEN1 inhibitor	PI5P4Ka inh	TbPYK confirm	TbPYK ADP-Glo
N#Cc1ccc(NC(=O)COc2ccccc2C(=O)Nc2ccccc2)cc1	x	x	x	x	2%	x	x	x
O=C(c1cnc2c(c1)COc1ccccc1-2)c1ccccc1O	5%	x	x	x	-1%	x	x	x
COc1ccc(S(=O)(=O)N2CCC(n3c(C)nc4cccnc43)CC2)cc1Cl	7%	x	x	x	6%	x	x	x
NC(=O)CSc1nnc(-c2cccc(S(=O)(=O)N3CCOCC3)c2)n1C1CCCCCC1	u	3µM*	-4%	u	4%	u	-13%	-19%
CCN(CC)S(=O)(=O)c1ccc(C(=O)NC(=S)N(CCC#N)Cc2cccnc2)cc1	3%	-9%	2%	-3%	23%	-1	13µM*	13µM*
Cc1nn(C)c(Sc2ccccc2N)c1[N+](=O)[O-]	u	13µM*	-3%	8%	1%	-24	13µM*	13µM*
COc1ccc(CNc2nc(-c3ccc(C(=O)N(C)C)cc3)nc3ccccc23)c(OC)c1	-11%	x	x	x	x	x	x	x
O=C1C2C(C(=O)N1/N=C/c1ccc(N3CCCCC3)o1)C1C=CC2C12CC2 (stereo unspecified)	89µM*	-4%	-2%[46.1 µM]	-24%[57.1 µM]	-4%	u	28µM*	32µM*
O=C1CNC(=O)N1c1ccc(Cl)cc1	-6%	-16%	1%	7%	-3%	-2	x	x
Cc1c([N+](=O)[O-])cc(N2C(=O)C=CC2=O)cc1[N+](=O)[O-]	-7%	2.7µM*	1%	-12%	-2%	-66*	4µM*	7.9µM*
CCOC(=O)C1Nc2ccc(Br)cc2C2C=CCC12 (stereo unspecified)	u	u	1%	-21%	-20%	u	x	x
CN(C)c1cc(N2CCOCC2)nc(C#N)n1	x	x	x	x	4%	x	x	x
Cc1cccc2c1-c1sc(C(=O)N3CCN(c4ccc(F)cc4)CC3)cc1CO2	10%	x	x	x	-5%	x	x	x
CCCCn1nnnc1C1(C)CCC(=O)N1CCCn1ccnc1 (stereo unspecified)	x	6µM*	x	-25%	x	-9	14µM*	35µM*
O=C(N/N=C/c1ccc(N2CCOCC2)o1)c1cccc([N+](=O)[O-])c1	u	u	2%[46.1 µM]	u	0%	-3	u	32µM*
CS(=O)(=O)c1cccc(C(=O)OCC(=O)NC(=O)Nc2ccccc2F)c1	6%	-4%	-1%[46.1 µM]	2%	-4%	10	x	x
O=C(COC(=O)CCN1C(=O)c2ccccc2C1=O)Nc1ccc(S(=O)(=O)N2CCCC2)cc1	-12%	-9%	5%	-1%	-9%	3	x	x
COc1cc(/C=N/N2CCN(Cc3ccc(C)cc3)CC2)cc(OC)c1O	-23%	-5%	0%	2%	-16%	-12	22µM*	28µM*
CCOC(=O)c1[nH]c2ccc(C)cc2c1NC(=O)CN1CCCCC1	-9%	-9%	0%	-5%	-7%	4	x	x
N#Cc1cn(CC(=O)N2CCCc3ccccc32)c2ccccc12	16%	-1%	-8%[46.1 µM]	-1%	1%	5	x	x
COc1ccc(CCN2C(=O)C=CC2=O)cc1OC	u	6.7µM*	-5%	32µM*	2%	-11	4.5µM*	5.6µM*
CCOc1ccc(CNCc2c(C(=O)O)n(Cc3ccccc3C)c3cc(OC)ccc23)cc1OC	15%	x	x	x	-1%	x	x	x
COc1ccc(N2C(=O)CC(Sc3ncn[nH]3)C2=O)c(OC)c1 (stereo unspecified)	0%	30µM*	3%	-13%	-12%	x	u	u
CN1c2ccccc2N(C)C1(C)c1ccccc1	u	4.2µM*	5%[46.1 µM]	-27%	-13%	-17	3.2µM*	5µM*
Oc1ccc(C(=S)N2CCN(Cc3ccccc3)CC2)cc1	50µM*	2.7µM*	-1%	-3%	-15%	u	16µM*	32µM*
SMILES	VDR inh	PLK1 PBD block	TCR act	WRN inhibitor	FEN1 inhibitor	PI5P4Ka inh	TbPYK confirm	TbPYK ADP-Glo
O=C(Nc1nccs1)[C@@H]1CC=C[C@@H]2CCN(Cc3ccc(Cl)c(Cl)c3)C(=O)[C@@H]21	x	x	x	x	-26%	x	x	x
CCCN1C(=O)S/C(=C\c2ccc(N3CCOCC3)o2)C1=O	32µM*	105%	-5%	-27%	-14%	-26	u	40µM*
Cc1ccc(OCC(=O)OC2=C(C(=O)c3ccccc3)N(C)S(=O)(=O)c3ccccc32)cc1	-18%	x	x	x	7%	x	x	x
COc1ccc(-c2nc3ccccc3o2)cc1NC(=O)COc1ccc(C)cc1	x	x	x	x	-4%	x	x	x
CCOCCCN(Cc1ccco1)C(=O)c1cc2c(s1)-c1c(C)cccc1OC2	-16%	x	x	x	-17%	x	x	x
CCOC(=O)CCc1c(C)nc(SCCCn2c(=O)[nH]c3ccccc32)c(C#N)c1C	7%	-16%	2%	-6%	1%	x	5.6µM*	14µM*
CN(C)c1ccc(-c2nn3c(-c4ccc(Cl)cc4)nnc3s2)cc1	-18%	-30%	-1%	-6%	-5%	8	x	x
CCOc1ccc(-n2c(C)nc3cc(C(=O)NCc4ccc(C)cc4)ccc32)cc1	9%	x	x	x	-16%	x	x	x
O=C(c1ccc2c(c1)N(Cc1cccc(Cl)c1)C(=O)c1ccccc1S2(=O)=O)N1CCN(Cc2ccccc2)CC1	2%	x	x	x	12%	x	x	x
CCOc1ccc2ncc3c(-c4ccccc4)nn(CC(=O)Nc4cccc(F)c4)c3c2c1	1%	x	x	x	3%	x	x	x
CCN1C(=O)/C(=C/C=C2/Sc3ccc4ccccc4c3N2CCO)SC1=S	3%	-9%	0%[46.1 µM]	-25%	-4%	-1	16µM*	u
COc1ccccc1N(C(C)=O)C1=C(Cl)C(=O)c2ccccc2C1=O	x	3µM*	x	-7%[11.6 µM]	x	-89*	-100%	0.79µM*
COc1ccc(N(CC(=O)NCCSC(C)(C)C)S(C)(=O)=O)c(OC)c1	-6%	-11%	-9%	0%	-1%	x	18µM*	u
O=C1CN(C(=O)c2c(F)cccc2Cl)C(c2ccc(F)cc2)c2cc(Br)ccc2N1 (stereo unspecified)	-16%	x	x	x	-24%	x	x	x
C=CCN1C(=O)/C(=c2\sc3nc(=O)c(Cc4ccc(OC)c(OC)c4)nn3c2=O)c2ccccc21	40µM*	11µM*	2%	0%	-5%	-28	u	35µM*
COc1ccc(CNC(=O)c2ccc3ccccc3n2)cc1	-8%	-2%	-1%	-8%	-19%	0	x	x
Cc1ccc(OCC(=O)Nc2ccc3nn(-c4ccc(Cl)cc4)nc3c2)cc1	-21%	x	x	x	-9%	x	x	x
CN(C)c1ccc(C(=S)N2CCN(Cc3ccccc3)CC2)cc1	50µM*	4.2µM*	-6%	2%	-28%	-12	5µM*	4.5µM*
COCCn1c(C)cc(C(=O)CN2C(=O)NC3(CCCCCCC3)C2=O)c1C	-2%	-1%	1%	-5%	1%	x	x	x

Bioassay records: PubChem BioAssay, National Center for Advancing Translational Sciences (NCATS)
